{"source": "PubChem BioAssay (NCI)", "note": "The panel holds about 79,000 compounds, 15% with a hit somewhere; the sample as a whole holds those more often. A number with no mark means an inactive call. Active and inactive are the calls of the source. Cut-off read from the data, not from the text of the source: active = growth inhibition above about 70%; inactive = the rest.", "data": [{"test": "NCI Yeast Anticancer Drug Screen. Data for the bub3 strain (AID 167)", "conditions": "S. cerevisiae bub3 mutant strain, at 5.0 µM (retest, dose inferred, filed as 0.5), stronger effect = higher value", "in_short": "(§1)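 In this screen, a yeast mutant lacking normal mitotic checkpoint function is challenged with compound. Relative growth versus vehicle gives the inhibition value.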", "values": [{"smiles": "CC(=O)Oc1ccccc1C(=O)/C=C/c1ccccc1", "growth inhibition": "-1%"}, {"smiles": "CN(C)C(=S)/N=c1\\ssc(=S)n1-c1ccccc1", "growth inhibition": "46%"}, {"smiles": "CCOC(=O)C(NS(=O)(=O)c1ccccc1)(C(F)(F)F)P(=O)(OCC(C)C)OCC(C)C", "note": "(stereo not drawn)", "growth inhibition": "4%"}, {"smiles": "CC(C)Nc1nc(NC(C)C)c2cnn(-c3ccccc3)c2n1", "growth inhibition": "1%"}, {"smiles": "CCCCCCCCC1(OCCCS(=O)(=O)O)COc2ccccc2OCCOCCOc2ccccc2OC1", "growth inhibition": "-8%"}, {"smiles": "Oc1ccc2c(c1)Cc1ccccc1-2", "growth inhibition": "-2%"}, {"smiles": "CCOC(=O)N1C2C=CC(=O)C(C=C2)N1C(=O)OCC", "note": "(stereo not drawn)", "growth inhibition": "1%"}, {"smiles": "CC(=O)OCc1ccc2c(c1)C(O)NC(=O)O2", "note": "(stereo not drawn)", "growth inhibition": "0%"}, {"smiles": "CC(C)=CCc1ccc(O)cc1", "growth inhibition": "-10%"}, {"smiles": "CCCCCCCCC(=O)Cl", "growth inhibition": "0%"}, {"smiles": "O=S1(=O)C(C(O)(c2ccccc2)c2ccccc2)CCCN1c1ccccc1", "note": "(stereo not drawn)", "growth inhibition": "0%"}, {"smiles": "CCCCCCCCCCCCNCC(=O)O", "growth inhibition": "7%"}, {"smiles": "CC(C)=CCc1c2c(c(O)c3c(=O)c(-c4ccc(O)cc4O)coc13)C=CC(C)(C)O2", "growth inhibition": "26%"}, {"smiles": "O=C(CCC(O)(c1ccccc1)c1ccccc1)c1ccccc1", "growth inhibition": "-9%"}, {"smiles": "CS(=O)(=O)OCCN(CCOS(C)(=O)=O)c1ccc(C=Nc2ccc(-c3csc(-c4ccc(Br)cc4)n3)cc2)cc1", "growth inhibition": "-4%"}, {"smiles": "O=P(O)(CN1CCN(CP(=O)(O)c2ccccc2)CCN(CP(=O)(O)c2ccccc2)CC1)c1ccccc1", "growth inhibition": "30%"}, {"smiles": "CC(C)c1ccc2c(c1)CCC1C(C)(CN)CCCC21C", "note": "(stereo not drawn)", "growth inhibition": "10%"}, {"smiles": "Cc1ccc(S(=O)(=O)NNc2nc(N3CCOCC3)nc(N3CCOCC3)n2)cc1", "growth inhibition": "-1%"}, {"smiles": "O=C1OC(CC(=O)c2ccc(Cl)cc2Cl)C(Cl)=C1Cl", "note": "(stereo not drawn)", "growth inhibition": "-7%"}, {"smiles": "CCOC(=O)c1ccc(-n2c(C)nc3ccc(Br)cc3c2=O)cc1", "growth inhibition": "1%"}, {"smiles": "CCN(CC)CCOc1ccc(C=C2c3ccccc3-c3ccccc32)cc1", "growth inhibition": "99% (active)"}, {"smiles": "Cc1nn(C(=O)c2ccccc2O)c2c1C(c1ccc(O)cc1O)SC(N)=N2", "note": "(stereo not drawn)", "growth inhibition": "15%"}, {"smiles": "CN(NC(=O)/C(=C/c1cc(Cl)cc(Cl)c1O)NC(=O)c1ccccc1)c1cnn(-c2ccccc2)c(=O)c1Cl", "growth inhibition": "-13%"}, {"smiles": "Cn1c(=S)c2[nH]c(SCc3ccncc3)nc2n(C)c1=O", "growth inhibition": "-9%"}, {"smiles": "O=C1N=c2ccc(Br)cc2=C1c1sc(=O)n(Cc2nc3ccccc3[nH]2)c1O", "growth inhibition": "1%"}, {"smiles": "N#C/C(=C\\c1cccnc1)c1csc2ccccc12", "growth inhibition": "1%"}, {"smiles": "Cc1nn(CCO)c(=O)c(C#N)c1C", "growth inhibition": "19%"}, {"smiles": "CN(/N=C/c1ccc(C(=O)O)cc1)C1=NCCCCN1", "growth inhibition": "2%"}, {"smiles": "C=CCCCN1C(=O)C2C3c4ccccc4C(C=O)(c4ccccc43)C2C1=O", "note": "(stereo not drawn)", "growth inhibition": "26%"}, {"smiles": "CC(Cc1ccccc1)N1C(=O)C=CC1=O", "note": "(stereo not drawn)", "growth inhibition": "76% (active)"}, {"smiles": "O=C(Nc1c(Cl)cc([N+](=O)[O-])cc1Cl)/C(=N\\Nc1cccc(Cl)c1)c1c(O)c2ccccc2oc1=O", "growth inhibition": "5%"}, {"smiles": "C/C(=N/O)c1ccc2c(c1)C(=NO)c1cc(/C(C)=N/O)ccc1-2", "growth inhibition": "21%"}, {"smiles": "CCCCCCCCCCCC(=O)NC(CCC(=O)O)C(=O)O", "note": "(stereo not drawn)", "growth inhibition": "-7%"}, {"smiles": "O=C1c2ccccc2C(=O)c2c1cccc2[N+](=O)[O-]", "growth inhibition": "82% (active)"}, {"smiles": "C/C=C\\C=N\\NC(N)=S", "growth inhibition": "2%"}, {"smiles": "Oc1c(Cl)cc(C(c2cc(Cl)c(O)c(Cl)c2)C(c2cc(Cl)c(O)c(Cl)c2)c2cc(Cl)c(O)c(Cl)c2)cc1Cl", "growth inhibition": "99% (active)"}, {"smiles": "S=C1NC2=C(CSC/C2=C\\c2ccccc2)C(c2ccccc2)N1", "note": "(stereo not drawn)", "growth inhibition": "-45%"}, {"smiles": "O=[N+]([O-])c1cccc2nc3ccccc3c(NCCNCCO)c12", "growth inhibition": "42%"}, {"smiles": "COC12C=CC(CC1)c1c2c(O)c2ccncc2c1O", "note": "(stereo not drawn)", "growth inhibition": "18%"}]}, {"test": "NCI Yeast Anticancer Drug Screen. Data for the bub3 strain (AID 167)", "conditions": "S. cerevisiae bub3 mutant strain, at 50.0 µM (retest, dose inferred, filed as 5.0), stronger effect = higher value", "in_short": "as §1", "values": [{"smiles": "CC(=O)Oc1ccccc1C(=O)/C=C/c1ccccc1", "growth inhibition": "90% (active)"}, {"smiles": "CN(C)C(=S)/N=c1\\ssc(=S)n1-c1ccccc1", "growth inhibition": "100% (active)"}, {"smiles": "CCOC(=O)C(NS(=O)(=O)c1ccccc1)(C(F)(F)F)P(=O)(OCC(C)C)OCC(C)C", "note": "(stereo not drawn)", "growth inhibition": "0%"}, {"smiles": "CC(C)Nc1nc(NC(C)C)c2cnn(-c3ccccc3)c2n1", "growth inhibition": "68%"}, {"smiles": "CCCCCCCCC1(OCCCS(=O)(=O)O)COc2ccccc2OCCOCCOc2ccccc2OC1", "growth inhibition": "80% (active)"}, {"smiles": "Oc1ccc2c(c1)Cc1ccccc1-2", "growth inhibition": "82% (active)"}, {"smiles": "CCOC(=O)N1C2C=CC(=O)C(C=C2)N1C(=O)OCC", "note": "(stereo not drawn)", "growth inhibition": "61%"}, {"smiles": "CC(=O)OCc1ccc2c(c1)C(O)NC(=O)O2", "note": "(stereo not drawn)", "growth inhibition": "-7%"}, {"smiles": "CC(C)=CCc1ccc(O)cc1", "growth inhibition": "99% (active)"}, {"smiles": "CCCCCCCCC(=O)Cl", "growth inhibition": "77% (active)"}, {"smiles": "O=S1(=O)C(C(O)(c2ccccc2)c2ccccc2)CCCN1c1ccccc1", "note": "(stereo not drawn)", "growth inhibition": "3%"}, {"smiles": "CCCCCCCCCCCCNCC(=O)O", "growth inhibition": "67%"}, {"smiles": "CC(C)=CCc1c2c(c(O)c3c(=O)c(-c4ccc(O)cc4O)coc13)C=CC(C)(C)O2", "growth inhibition": "96% (active)"}, {"smiles": "O=C(CCC(O)(c1ccccc1)c1ccccc1)c1ccccc1", "growth inhibition": "46%"}, {"smiles": "CS(=O)(=O)OCCN(CCOS(C)(=O)=O)c1ccc(C=Nc2ccc(-c3csc(-c4ccc(Br)cc4)n3)cc2)cc1", "growth inhibition": "90% (active)"}, {"smiles": "O=P(O)(CN1CCN(CP(=O)(O)c2ccccc2)CCN(CP(=O)(O)c2ccccc2)CC1)c1ccccc1", "growth inhibition": "72% (active)"}, {"smiles": "CC(C)c1ccc2c(c1)CCC1C(C)(CN)CCCC21C", "note": "(stereo not drawn)", "growth inhibition": "100% (active)"}, {"smiles": "Cc1ccc(S(=O)(=O)NNc2nc(N3CCOCC3)nc(N3CCOCC3)n2)cc1", "growth inhibition": "-1%"}, {"smiles": "O=C1OC(CC(=O)c2ccc(Cl)cc2Cl)C(Cl)=C1Cl", "note": "(stereo not drawn)", "growth inhibition": "10%"}, {"smiles": "CCOC(=O)c1ccc(-n2c(C)nc3ccc(Br)cc3c2=O)cc1", "growth inhibition": "-1%"}, {"smiles": "CCN(CC)CCOc1ccc(C=C2c3ccccc3-c3ccccc32)cc1", "growth inhibition": "99% (active)"}, {"smiles": "Cc1nn(C(=O)c2ccccc2O)c2c1C(c1ccc(O)cc1O)SC(N)=N2", "note": "(stereo not drawn)", "growth inhibition": "81% (active)"}, {"smiles": "CN(NC(=O)/C(=C/c1cc(Cl)cc(Cl)c1O)NC(=O)c1ccccc1)c1cnn(-c2ccccc2)c(=O)c1Cl", "growth inhibition": "43%"}, {"smiles": "Cn1c(=S)c2[nH]c(SCc3ccncc3)nc2n(C)c1=O", "growth inhibition": "2%"}, {"smiles": "O=C1N=c2ccc(Br)cc2=C1c1sc(=O)n(Cc2nc3ccccc3[nH]2)c1O", "growth inhibition": "13%"}, {"smiles": "N#C/C(=C\\c1cccnc1)c1csc2ccccc12", "growth inhibition": "83% (active)"}, {"smiles": "Cc1nn(CCO)c(=O)c(C#N)c1C", "growth inhibition": "77% (active)"}, {"smiles": "CN(/N=C/c1ccc(C(=O)O)cc1)C1=NCCCCN1", "growth inhibition": "28%"}, {"smiles": "C=CCCCN1C(=O)C2C3c4ccccc4C(C=O)(c4ccccc43)C2C1=O", "note": "(stereo not drawn)", "growth inhibition": "17%"}, {"smiles": "CC(Cc1ccccc1)N1C(=O)C=CC1=O", "note": "(stereo not drawn)", "growth inhibition": "99% (active)"}, {"smiles": "O=C(Nc1c(Cl)cc([N+](=O)[O-])cc1Cl)/C(=N\\Nc1cccc(Cl)c1)c1c(O)c2ccccc2oc1=O", "growth inhibition": "5%"}, {"smiles": "C/C(=N/O)c1ccc2c(c1)C(=NO)c1cc(/C(C)=N/O)ccc1-2", "growth inhibition": "98% (active)"}, {"smiles": "CCCCCCCCCCCC(=O)NC(CCC(=O)O)C(=O)O", "note": "(stereo not drawn)", "growth inhibition": "0%"}, {"smiles": "O=C1c2ccccc2C(=O)c2c1cccc2[N+](=O)[O-]", "growth inhibition": "88% (active)"}, {"smiles": "C/C=C\\C=N\\NC(N)=S", "growth inhibition": "7%"}, {"smiles": "Oc1c(Cl)cc(C(c2cc(Cl)c(O)c(Cl)c2)C(c2cc(Cl)c(O)c(Cl)c2)c2cc(Cl)c(O)c(Cl)c2)cc1Cl", "growth inhibition": "98% (active)"}, {"smiles": "S=C1NC2=C(CSC/C2=C\\c2ccccc2)C(c2ccccc2)N1", "note": "(stereo not drawn)", "growth inhibition": "96% (active)"}, {"smiles": "O=[N+]([O-])c1cccc2nc3ccccc3c(NCCNCCO)c12", "growth inhibition": "99% (active)"}, {"smiles": "COC12C=CC(CC1)c1c2c(O)c2ccncc2c1O", "note": "(stereo not drawn)", "growth inhibition": "95% (active)"}]}]}
